Data: PubChem BioAssay (Tox21)
Unmarked numbers belong to inactive results. Active and inactive are the calls of the source. Calls come from the whole dose curve; as a rule, active = well fitted curve in the direction sought with a large enough effect in the repeat runs; inconclusive = weak or mixed curves; inactive = flat fitted curve, though single readings scatter.

Assay: qHTS assay to test for compound auto fluorescence at 590 nm (red) in HepG2 cell free culture (AID 720684)
Settings: cell-free medium autofluorescence, red 540/590 nm; series mostly up to 91.3 µM
Procedure, shortened: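 Measured in medium alone (MEM containing 10% FBS) following pintool addition of compound; emission at 590 nm with 540 nm excitation, referenced to Rose Bengal sodium.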
% is set by controls: 0 for no effect and ±100 for the full control effect.

Compound | outcome
CCc1ccccc1N | inactive
Cc1cccc(C)c1NC1=NCCCS1 | inactive
C[CH2][Hg][S]c1ccccc1C(=O)O | inactive
CC1(C)[C@H](C(=O)O[C@H](C#N)c2cccc(Oc3ccccc3)c2)[C@@H]1C=C(Br)Br | inactive
CN1C(=O)CN=C(c2ccccc2)c2cc([N+](=O)[O-])ccc21 | inactive
C=CCN1C[C@H](C)N([C@H](c2ccc(C(=O)N(CC)CC)cc2)c2cccc(OC)c2)C[C@H]1C | inactive
O=CC=O | inactive
C=C(C)C(=O)OCCCCOC(=O)C(=C)C | inactive
CCCCCBr | inactive
CC(C)[C@@H](C(=O)O[C@@H](C#N)c1cccc(Oc2ccccc2)c1)c1ccc(Cl)cc1 | inactive
Nc1ccccc1C(=O)OCCc1ccccc1 | inactive
CC(C)(C)N(NC(=O)c1ccc(Cl)cc1)C(=O)c1ccccc1 | inactive
COP(=O)(OC)OC(Br)C(Cl)(Cl)Br (configuration not stated) | inactive
Cc1ncc(C[n+]2csc(CCO)c2C)c(N)n1 | inactive
Nc1ccc2c(c1)Cc1ccccc1-2 | inactive
CCC(C)(C)O | inactive
CCC1(CCC(C)C)C(=O)NC(=O)NC1=O | inactive
NP(N)(=O)NC(=O)c1ccc(F)cc1 | inactive
CN(C)c1ccc(N=O)cc1 | inactive
C[Si](Cn1cncn1)(c1ccc(F)cc1)c1ccc(F)cc1 | inactive
O=C1NC(=O)C(=O)C(=O)N1 | inactive
CC(=O)NNc1ccccc1 | inactive
Clc1ccccc1 | inactive
NNCCO | inactive
C[C@]12C=CC3=C4CCC(=O)C=C4CC[C@H]3[C@@H]1CC[C@@H]2O | inactive
O=C(O)CCCOc1ccc(Cl)cc1Cl | inactive
CC(C)c1ccc(NC(=O)N(C)C)cc1 | inactive
CC(=O)OC(c1ccccc1)C(Cl)(Cl)Cl (configuration not stated) | inactive
c1ccc2sc(SNC3CCCCC3)nc2c1 | inactive
O=[N+]([O-])c1cc(Cl)c(Cl)cc1Cl | inactive

Assay: qHTS assay to test for compound auto fluorescence at 460 nm (blue) in HepG2 cell free culture (AID 720685)
Settings: Cell-free culture medium, blue autofluorescence 405/460 nm; series mostly up to 91.3 µM
Procedure, shortened: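 Compound (23 nL) or DMSO pinned into cell-free MEM with 10% FBS; blue fluorescence read at 405/460 nm excitation/emission, expressed as auto-fluorescence equivalency to triamterene.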

Compound | outcome | fluorescence, % of fluorescent control
CCc1ccccc1N | inactive | 
Cc1cccc(C)c1NC1=NCCCS1 | inactive | 
C[CH2][Hg][S]c1ccccc1C(=O)O | inactive | 
CC1(C)[C@H](C(=O)O[C@H](C#N)c2cccc(Oc3ccccc3)c2)[C@@H]1C=C(Br)Br | inactive | 
[Cl-].[Cl-].[Hg+2] | inactive | 
CN1C(=O)CN=C(c2ccccc2)c2cc([N+](=O)[O-])ccc21 | inactive | 
C=CCN1C[C@H](C)N([C@H](c2ccc(C(=O)N(CC)CC)cc2)c2cccc(OC)c2)C[C@H]1C | inactive | 
COc1ccc(C(=O)c2c(C)n(CCN3CCOCC3)c3ccccc23)cc1 | inactive | 
O=CC=O | inactive | 
C=C(C)C(=O)OCCCCOC(=O)C(=C)C | inactive | 
CCCCCBr | inactive | 
CC(C)[C@@H](C(=O)O[C@@H](C#N)c1cccc(Oc2ccccc2)c1)c1ccc(Cl)cc1 | inactive | 
Nc1ccccc1C(=O)OCCc1ccccc1 | inactive | 
O=C(O)C(O)C(O)C(=O)O (configuration not stated) | inactive | 
CC(C)(C)N(NC(=O)c1ccc(Cl)cc1)C(=O)c1ccccc1 | inactive | 
COP(=O)(OC)OC(Br)C(Cl)(Cl)Br (configuration not stated) | inactive | 
Cc1ncc(C[n+]2csc(CCO)c2C)c(N)n1 | inactive | 
Nc1ccc2c(c1)Cc1ccccc1-2 | inactive | 
CCC(C)(C)O | inactive | 

Compound | outcome | fluorescence, % of fluorescent control
CCC1(CCC(C)C)C(=O)NC(=O)NC1=O | inactive | 
CN1CC[C@]23c4c5ccc(O)c4O[C@H]2[C@@H](O)C=C[C@H]3[C@H]1C5 | inactive | 
NP(N)(=O)NC(=O)c1ccc(F)cc1 | inactive | 
CN(C)c1ccc(N=O)cc1 | inactive | 
C[Si](Cn1cncn1)(c1ccc(F)cc1)c1ccc(F)cc1 | inactive | 
O=C1NC(=O)C(=O)C(=O)N1 | inactive | 
CC(=O)NNc1ccccc1 | inactive | 
Clc1ccccc1 | inactive | 
NNCCO | inactive | 
CCOP(=S)(OCC)Oc1ccc(S(C)=O)cc1 (configuration not stated) | inactive | 
O=C(NC(=O)c1cc(F)c(F)cc1Cl)Nc1cc(F)ccc1N1CCC(C(=O)O)CC1 | inactive | 
Nc1c(Br)cc(Br)c2c1C(=O)c1ccccc1C2=O |  | -0.366% [at 18.6 µM]
O=C(O)CCCOc1ccc(Cl)cc1Cl | inactive | 
CC(C)c1ccc(NC(=O)N(C)C)cc1 | inactive | 
CC(=O)OC(c1ccccc1)C(Cl)(Cl)Cl (configuration not stated) | inactive | 
c1ccc2sc(SNC3CCCCC3)nc2c1 | inactive | 
NCCc1cc(O)c(O)cc1O | inactive | 
O=[N+]([O-])c1cc(Cl)c(Cl)cc1Cl | inactive | 
